# Active and inactive are the calls of the source. The calls were made as follows: active = hit-call score of the fitted dose curve at least 0.9, where 1 is the maximum; inactive = score below 0.9.
# Experiment: ATG_Ets_CIS: Attagene CIS-FACTORIAL HepG2 Assay for human Erythroblast Transformation Specific (ETS) (AID 2282941)
# Conditions: HepG2 ETS cis-reporter transcription, actives raise or lower the signal
# Method: ATG_CIS is a cell-based, multiplexed-readout assay that uses HepG2, a human liver cell line, with measurements taken at 24 hours after chemical dosing in a 24-well plate.ATG_Ets_CIS is one of 52 assay component(s) measured or calculated from the ATG_CIS assay. It is designed to make measurements of mRNA induction, a form of inducible reporter, as detected with fluorescence intensity signals by Reverse transcription polymerase chain reaction (RT-PCR) and Capillary electrophoresis technology.Data from the assay component ATG_Ets_CIS was analyzed into 1 assay endpoint. This assay endpoint, ATG_Ets_CIS, was analyzed with bidirectional fitting relative to DMSO as the negative control and baseline of activity. Using a type of inducible reporter, measures of mRNA for gain or loss-of-signal activity can be used to understand the reporter gene at the transcription factor-level as they relate to the gene ETS1. Furthermore, this assay endpoint can be referred to as a primary readout, because this assay has produced multiple assay endpoints where this one serves a reporter gene function. To generalize the intended target to other relatable targets, this assay endpoint is annotated to the dna binding intended target family, where the subfamily is winged helix-turn-helix.
# Human liver HepG2 cells are transiently transfected with multiple reporter transcription units (MRTUs) in 6-well plates using FuGene 6 reagent (Roche; 3 ml FuGene/1 mg DNA). The MRTU constructs are regulated by a cis-regulating element (promoter). […] A major difference between the CIS and TRANS system is that in CIS activities of endogenous TFs are measured, whereas the TRANS assay evaluates changes in activities of exogenous, chimeric NR-Gal4 proteins. […] At the end of 24 hour incubation, total RNA was isolated using TriZol reagent (Invitrogen). The isolated RNA is then reverse-transcribed using oligo(dT) primer and Mo-MLV reverse transcriptase (Invitrogen) with DNAse I (Ambion) treatment for 30 min. The one-tenth of the produced cDNA was amplified by PCR using Taq DNA polymerase (Invitrogen) and two reporter sequence-specific primers. The PCR products were fluorescently labeled by primer extension with 6-arboxyfluorescein (6-FAM) 5'-labeled reporter sequence-specific primer (2 min at 95 C, 20 s at 68 C and 10 min at 72 C) and these products were digested with 5U of HpaI (New England Biolabs) for 2h at 37 C. The fragments were purified using Qiaquick PCR columns (Qiagen), analyzed on an ABI 3130xL genetic analyzer (Applied Biosystems) with peak positions identified by using a set of X-rhodamine (ROX)-labeled MapMarker1000 molecular weight standards (BioVentures). The raw capillary electrophoresis data was processed using Attagraph software (Attagene).
SMILES,AC50,outcome
CCCCCCCCC=CCCCCCCCC1=NCCN1CCO,126 µM (active),–
CCc1ncc(C)[nH]1,–,inactive
CCCSc1ccc2nc(NC(=O)OC)[nH]c2c1,–,inactive
C=C(C)[C@@H]1CC=C(C)C(=O)C1,–,inactive
O=C(Nc1ccc([N+](=O)[O-])cc1)Nc1ccc([N+](=O)[O-])cc1 (tested in a mixture with another compound),–,inactive
CCCCCCC(=O)c1ccccc1,–,inactive
CN(C)CCOc1ccc(/C(=C(/CCCl)c2ccccc2)c2ccccc2)cc1,–,inactive
COCCOC(=O)c1ccccc1C(=O)OCCOC,–,inactive
COc1cc(CCC(C)=O)ccc1O,–,inactive
CC(C)CCCCCCCCCCCCCCC(=O)O,–,inactive
CCCCCCCCCCCCS(=O)(=O)Cl,–,inactive
CCOC(=O)C(C#N)=C(c1ccccc1)c1ccccc1,–,inactive
CCC1CCCCC1,–,inactive
COc1cccc(OC)c1O,–,inactive
CCCCCCCCCC(=O)OC,–,inactive
CCCCCCCCc1ccc(S(=O)(=O)O)cc1,156 µM (active),–
CC1CCC(C(C)C)C(O)C1 (stereo not given),–,inactive
CCCCCC(=O)CC,–,inactive
CS(C)=O,–,inactive
CC(C)C(OC(=O)c1ccccc1)C(C)(C)COC(=O)c1ccccc1 (stereo not given),–,inactive

SMILES,AC50,outcome
O=C1OC[C@H](Cc2cccc(O)c2)[C@H]1Cc1cccc(O)c1,–,inactive
C=C(C)CNCC,–,inactive
Cc1cc(=O)oc2cc(N(C)C)ccc12,–,inactive
CN(C)CCOC(C)(c1ccccc1)c1ccccn1 (stereo not given),–,inactive
CCCOC(=O)c1c(Cl)c(Cl)c(Cl)c(Cl)c1C(=O)OCCC,–,inactive
CCCCCCOC(=O)CCC,–,inactive
CC(C)(C)C1=CC(=O)C(C(C)(C)C)=CC1=O,36.6 µM (active),–
CCN(CCN)c1cccc(C)c1,–,inactive
COc1ccc(CCO)cc1,–,inactive
CC(=O)O[C@@H]1C[C@@H]2CC[C@@]1(C)C2(C)C,–,inactive
COc1cc(Cl)c(OC)cc1N,–,inactive
O=[N+]([O-])c1ccc(O)cc1C(F)(F)F,–,inactive
Nc1c(Cl)cc(Cl)cc1[N+](=O)[O-],–,inactive
Cc1[nH]c(=O)c(C#N)cc1-c1ccncc1,–,inactive
CC1(C)O[C@@H]2[C@@H](CO[C@@]3(COS(N)(=O)=O)OC(C)(C)O[C@@H]23)O1,–,inactive
NCCNc1cccc2ccccc12,–,inactive
Cc1c(OCC(F)(F)F)ccnc1CS(=O)c1nc2ccccc2[nH]1 (stereo not given),–,inactive
CC(C)(C)CC(C)(C)c1ccc(OCCOCC[N+](C)(C)Cc2ccccc2)cc1,–,inactive
C[C@H]1C[C@@H](O)CC(C)(C)C1,–,inactive
CC1(C)COCN1,–,inactive

# From PubChem BioAssay (EPA / NIEHS)
